Over roughly 33,000 sequences, “E-score (-0.5 to 0.5)” has its median near -0.012; the highest 2% begin near 0.29. What follows is part of a selection rich in the highest values, with near analogues and random picks from the rest.
Target: T1, Ybr033w (UniProt P38073)
T1 sequence: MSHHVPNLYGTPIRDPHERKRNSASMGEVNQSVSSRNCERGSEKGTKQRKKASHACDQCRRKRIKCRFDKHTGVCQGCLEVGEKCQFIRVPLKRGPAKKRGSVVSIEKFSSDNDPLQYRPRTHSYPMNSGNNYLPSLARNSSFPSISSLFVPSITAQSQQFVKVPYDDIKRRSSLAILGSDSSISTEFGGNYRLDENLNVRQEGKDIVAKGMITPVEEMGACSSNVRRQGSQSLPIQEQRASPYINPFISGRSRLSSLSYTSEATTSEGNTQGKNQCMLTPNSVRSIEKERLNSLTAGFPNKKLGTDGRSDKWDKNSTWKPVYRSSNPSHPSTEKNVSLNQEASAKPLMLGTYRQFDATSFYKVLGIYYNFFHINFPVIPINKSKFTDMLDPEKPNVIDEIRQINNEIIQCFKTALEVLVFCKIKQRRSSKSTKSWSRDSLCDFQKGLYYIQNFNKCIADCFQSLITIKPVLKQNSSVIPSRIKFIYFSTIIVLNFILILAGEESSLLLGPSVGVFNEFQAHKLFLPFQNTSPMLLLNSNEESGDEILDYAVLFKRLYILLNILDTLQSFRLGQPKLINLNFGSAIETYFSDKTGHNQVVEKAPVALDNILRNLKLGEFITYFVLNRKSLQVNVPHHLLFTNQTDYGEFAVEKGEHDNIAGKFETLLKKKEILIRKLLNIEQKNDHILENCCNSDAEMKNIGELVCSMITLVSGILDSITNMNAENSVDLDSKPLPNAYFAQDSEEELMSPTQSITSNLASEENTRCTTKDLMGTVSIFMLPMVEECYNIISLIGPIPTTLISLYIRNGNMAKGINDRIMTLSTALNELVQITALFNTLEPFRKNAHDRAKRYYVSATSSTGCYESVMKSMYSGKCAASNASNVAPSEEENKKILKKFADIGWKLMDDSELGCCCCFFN
Experiment: PBM E-score (8-mer binding enrichment) (E-score (-0.5 to 0.5)); higher = stronger / more preferred TF binding
Details: protein concentration: 200 nM; construct: GST-full length
Summary of the method: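 Universal all-10-mer Agilent arrays, double-stranded by primer extension on fresh or once-stripped slides, were probed with about 100-200 nM GST-tagged yeast transcription factors made by PURExpress. Fluorescent anti-GST detected bound protein, and masliner normalised the scans. E-scores from the Universal PBM Analysis Suite were given to each ungapped eight-base word pooled with its reverse complement.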

Sequence | PBM E-score
CATTACTC | 0.11
CACCTATA | 0.0106
ATTGTAGA | 0.295
GATATTCA | 0.12
CAAAAATA | 0.316
CCGGAAGG | 0.0448
GAGGAACA | 0.171
CAATAACA | 0.066
CCTAGGAC | -0.087
GAAATATA | 0.327
GGATAAAA | 0.397
AGACTAGC | -0.208
GGCCAATA | -0.0498
GACATTCA | 0.0222
ATCAGAAA | 0.044
GTTCGGAA | 0.316
AGTAATTA | 0.232
AAACAAAC | 0.229
CAACGTTG | 0.156
ATAGTAAA | 0.277
GACTTAAA | 0.0498
ACCTACCG | -0.0859
CGATAAAC | -0.148
AGATAATG | 0.181
AAGAAAAA | 0.258
TAAATATA | 0.353

Sequence | PBM E-score
ATACGGTA | 0.125
AATAACCC | 0.203
AACTACTG | 0.126
AATTTATA | 0.257
AACTGAGA | 0.0375
CGCGATCA | 0.0933
ACATGATA | 0.32
AATTTTAA | 0.285
CTCAATAA | 0.12
AAAGTCTA | -0.00319
GCGTTCAC | -0.0913
GAGCGCAA | -0.0711
AATCGGGG | -0.125
AACTCTCT | 0.0664
ATTATTTA | 0.373
ACCTACAG | 0.0954
CTAATTAC | 0.131
ATCTACTG | 0.143
AGTATTCC | 0.161
AACAATCT | 0.168
CAGGAACC | -0.122
CGATAAAA | 0.14
ATCTATTA | 0.327
TTAAACAA | 0.226
AATATGAC | 0.109
AATATAAT | 0.236

Sequence | PBM E-score
ATTAATTG | 0.268
ATTTTATG | 0.186
GGCATAAA | 0.167
TATAGGAA | 0.232
ATAGTGGA | 0.0933
ACTAATTC | 0.221
AATGATAA | 0.192
AGAGTCTA | -0.16
CGGAGGGA | -0.057
CAGCGAAC | 0.0498
GAGTTAAA | 0.0599
ACGGAAAA | 0.422
GTAATTTA | 0.218
AGTTATTG | 0.223
GAGCGTTA | 0.113
GAATAAGA | 0.0352
CCACCCTC | -0.0745
AATATCAT | 0.294
CATATCAG | 0.0658
CTATATTC | 0.215
AGTATTTA | 0.301
AAACGGAA | 0.341
AAGAATAT | 0.149
CTGCGTGA | 0.0319
ATTATGTG | 0.11
GTAAAGTA | 0.174

Sequence | PBM E-score
ACCAGTAT | -0.104
AAGTGAAA | 0.29
ATTTCCGC | 0.15
ATAGCTTG | -0.0519
ATTGTGGA | 0.153
TAAAGTTA | 0.358
CGAATTAA | 0.112
GAAACTTC | 0.112
CCCAGTAC | -0.0948
GTTATCCA | 0.0783
CCATAATA | 0.264
ACGGAATC | 0.113
GTATTCCA | -0.0248
GGGATAGA | -0.196
CGGATGAA | 0.371
CAAGTTAA | 0.068
GTAATAAA | 0.198
GGAAATGA | 0.133
CGCGAGCA | -0.12
TTGAAAAA | 0.237
GTACAAAC | 0.0352
CTCAAAAC | 0.217
AGGGATAT | 0.0785
CCGGATAG | 0.0368
AATAAAAT | 0.304
GAAAATAA | 0.304

Sequence | PBM E-score
ATTTTATA | 0.309
TACTGGCA | -0.0764
CAAATATG | 0.0991
ATCTATCA | 0.302
AGCACAGC | 0.0732
AATATTGA | 0.329
CCGCTGCC | -0.418
ATAGGTGG | -0.108
GCCGGAAA | 0.302
CGGAATTC | 0.0496
AAAGATTA | 0.203
AGCCAGGG | -0.362
GGGATAAA | 0.317
ACAATCTC | 0.0789
GGTTCTGA | -0.0472
AATTTACT | 0.311
GCATAATA | 0.198
CCGGGTGC | -0.181
AGAATTCC | 0.0767
CACCTAGC | -0.236
CATTTTAG | 0.234
AAAAAAAG | 0.273
ATACAATC | 0.0522
GTTCAGCA | -0.0295
AAATGATT | 0.273
ATCATTTA | 0.336

Sequence | PBM E-score
GATGATCA | 0.0749
CTCCATGA | 0.0454
CAATAATA | 0.292
ACCACCGC | -0.197
GCGAACAA | 0.183
TAATATCA | 0.319
AAAAGTAA | 0.314
CAGGCAAC | -0.0967
TGATAAAA | 0.299
CCGGAACA | 0.447
CTGCAAAA | 0.022
CGAACAAC | 0.077
CGGCTCAA | 0.103
CCTAATAA | -0.0059
AAATAAAT | 0.298
GATAATAA | 0.194
CTTAACTC | 0.0941
CCATGGGA | -0.0942
AAACTGCA | 0.146
GAAGAACA | 0.353
TGAAAAAA | 0.246
CAAGATTA | 0.185
CAGATTAG | -0.134
AACTAAAG | 0.231
GGAAATTA | 0.264
AATTAAGA | 0.171

Sequence | PBM E-score
TAAAATCA | 0.274
CAAAAAAG | 0.261
AATTAATG | 0.273
ACAGGTAC | -0.0953
GGTTAAAA | 0.0924
AGGGAAAT | 0.00233
GGGGCTCA | -0.219
GGGTCCTA | -0.279
AAAAAAAC | 0.24
AGTGGTTC | 0.00899
CTACTGGC | -0.052
GTTAAGGA | 0.121
TGTTCTAA | 0.181
TAGTTGAA | 0.307
AATCTTCG | 0.0477
GACGAGTA | 0.0188
GGCGACCC | -0.301
TGGAACCA | 0.0554
TCTCTGCA | -0.162
CGACAAAC | 0.0224

From the supplement of paper PMC3334620
